KB-V1 MDR tox: KB-V1 MDR subline cytotoxicity | KB-V1 MDR cells viability, CellTiter-Glo, 72 h | Potency, µM (highest dose often 46.1 µM), most hits filed as cytotoxic | 400,000 compounds, 3.4% hits; also: % is scaled to controls: 0 for no effect and ±100 for the full control effect; nearly all actives have a fitted effect of over 60% in size
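Drug-selected KB-V1 cells, grown in DMEM lacking phenol red with 10% FBS, receive compound titrations; after three days at 37 degrees C, surviving cell ATP is quantified by CellTiter-Glo luminescence and responses normalized and curve-fitted.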
MCF10A rerep: DNA re-replication induction in MCF 10a cells | MCF 10A DNA re-replication, Hoechst nuclear intensity, 48 h | Potency, µM (series often up to 46.1 µM), without a hit: at the highest dose activity, positive = re-replication, usual class: activators | 350,000 compounds, 2.9% hits; also: % of control where 0% means no effect; nearly all actives have a fitted effect of over 50% in size
KB-3-1 cytotox: KB-3-1 parental cell cytotoxicity | KB-3-1 viability, CellTiter-Glo ATP luminescence, 72 h | Potency, µM (titrated, usually from 46.1 µM), actives largely listed as cytotoxic | 400,000 compounds, 1.4% hits; also: % is scaled to controls: 0 for no effect and ±100 for the full control effect; nearly all actives have a fitted effect of over 60% in size
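Viability of parental KB-3-1 cells, measured by CellTiter-Glo luminescence, followed a 72 h incubation at 37 °C with pinned compounds in phenol-red-free DMEM containing 10% FBS.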
SW480 rereplic: DNA re-replication induction in SW480 cells; SW480 DNA re-replication, Hoechst DNA content imaging, 48 h; Potency, µM (series often up to 46.1 µM), for the others: at the highest dose re-replication activation, usual class: activators; 340,000 compounds, 1.8% hits; also: % of control where 0% means no effect; nearly all actives have a fitted effect of over 55% in size
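Treated cells incubate 48 hr (37 C, 5% CO2), are stained 40 min with Hoechst, and nuclear fluorescence is enumerated; a rise in nuclei with high DNA signal marks re-replication.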
ELG1 DNA repair: inhibitors of ELG1-dependent DNA repair in HEK293T cells; 330,000 compounds, 2.3% hits; HEK293T ELG1-luciferase reporter, luminescence, 16 h; DNA damage induced by 5-fluorouridine; Potency, µM (top dose mostly 46.1 µM), without a hit: at the highest dose activity change, negative = inhibition, most hits filed as inhibitors; also: % is scaled to controls: 0 for no effect and ±100 for the full control effect; nearly all actives have a fitted effect of over 55% in size
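Step one: seed 2,000 cells per well. Step two: pin-transfer compound or DMSO alongside 5-fluorouridine. Step three: incubate 16 hr, 37 °C, 5% CO2. Step four: add ONE-Glo, wait 30 min, read luminescence.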
ELG1 FLuc counter: luciferase inhibition in cell-free luciferin readout for ELG1 hits | shares compounds with ELG1 DNA repair | cell-free firefly luciferase luminescence counter-screen, ViewLux | Potency, µM (top dose mostly 46.1 µM), for inactives: at the top dose activity change, negative = inhibition, hits mostly inhibitors | 350 compounds, 3% hits | AID 624247; also: % is scaled to controls: 0 for no effect and ±100 for the full control effect
ELG1 Luc conf: confirmation of human ELG1-dependent DNA repair inhibitors; shares compounds with ELG1 DNA repair; HEK293T ELG1-luciferase levels, luminescence; cells co-treated with 5-fluorouridine; Potency, µM (series often up to 46.1 µM), for inactives: top-dose activity change, negative = inhibition, usual class: inhibitors; 670 compounds, 68% hits; AID 624248; also: % is scaled to controls: 0 for no effect and ±100 for the full control effect; nearly all actives have a fitted effect of over 55% in size
Target sequence (Q96QE3 whole entry, looked up): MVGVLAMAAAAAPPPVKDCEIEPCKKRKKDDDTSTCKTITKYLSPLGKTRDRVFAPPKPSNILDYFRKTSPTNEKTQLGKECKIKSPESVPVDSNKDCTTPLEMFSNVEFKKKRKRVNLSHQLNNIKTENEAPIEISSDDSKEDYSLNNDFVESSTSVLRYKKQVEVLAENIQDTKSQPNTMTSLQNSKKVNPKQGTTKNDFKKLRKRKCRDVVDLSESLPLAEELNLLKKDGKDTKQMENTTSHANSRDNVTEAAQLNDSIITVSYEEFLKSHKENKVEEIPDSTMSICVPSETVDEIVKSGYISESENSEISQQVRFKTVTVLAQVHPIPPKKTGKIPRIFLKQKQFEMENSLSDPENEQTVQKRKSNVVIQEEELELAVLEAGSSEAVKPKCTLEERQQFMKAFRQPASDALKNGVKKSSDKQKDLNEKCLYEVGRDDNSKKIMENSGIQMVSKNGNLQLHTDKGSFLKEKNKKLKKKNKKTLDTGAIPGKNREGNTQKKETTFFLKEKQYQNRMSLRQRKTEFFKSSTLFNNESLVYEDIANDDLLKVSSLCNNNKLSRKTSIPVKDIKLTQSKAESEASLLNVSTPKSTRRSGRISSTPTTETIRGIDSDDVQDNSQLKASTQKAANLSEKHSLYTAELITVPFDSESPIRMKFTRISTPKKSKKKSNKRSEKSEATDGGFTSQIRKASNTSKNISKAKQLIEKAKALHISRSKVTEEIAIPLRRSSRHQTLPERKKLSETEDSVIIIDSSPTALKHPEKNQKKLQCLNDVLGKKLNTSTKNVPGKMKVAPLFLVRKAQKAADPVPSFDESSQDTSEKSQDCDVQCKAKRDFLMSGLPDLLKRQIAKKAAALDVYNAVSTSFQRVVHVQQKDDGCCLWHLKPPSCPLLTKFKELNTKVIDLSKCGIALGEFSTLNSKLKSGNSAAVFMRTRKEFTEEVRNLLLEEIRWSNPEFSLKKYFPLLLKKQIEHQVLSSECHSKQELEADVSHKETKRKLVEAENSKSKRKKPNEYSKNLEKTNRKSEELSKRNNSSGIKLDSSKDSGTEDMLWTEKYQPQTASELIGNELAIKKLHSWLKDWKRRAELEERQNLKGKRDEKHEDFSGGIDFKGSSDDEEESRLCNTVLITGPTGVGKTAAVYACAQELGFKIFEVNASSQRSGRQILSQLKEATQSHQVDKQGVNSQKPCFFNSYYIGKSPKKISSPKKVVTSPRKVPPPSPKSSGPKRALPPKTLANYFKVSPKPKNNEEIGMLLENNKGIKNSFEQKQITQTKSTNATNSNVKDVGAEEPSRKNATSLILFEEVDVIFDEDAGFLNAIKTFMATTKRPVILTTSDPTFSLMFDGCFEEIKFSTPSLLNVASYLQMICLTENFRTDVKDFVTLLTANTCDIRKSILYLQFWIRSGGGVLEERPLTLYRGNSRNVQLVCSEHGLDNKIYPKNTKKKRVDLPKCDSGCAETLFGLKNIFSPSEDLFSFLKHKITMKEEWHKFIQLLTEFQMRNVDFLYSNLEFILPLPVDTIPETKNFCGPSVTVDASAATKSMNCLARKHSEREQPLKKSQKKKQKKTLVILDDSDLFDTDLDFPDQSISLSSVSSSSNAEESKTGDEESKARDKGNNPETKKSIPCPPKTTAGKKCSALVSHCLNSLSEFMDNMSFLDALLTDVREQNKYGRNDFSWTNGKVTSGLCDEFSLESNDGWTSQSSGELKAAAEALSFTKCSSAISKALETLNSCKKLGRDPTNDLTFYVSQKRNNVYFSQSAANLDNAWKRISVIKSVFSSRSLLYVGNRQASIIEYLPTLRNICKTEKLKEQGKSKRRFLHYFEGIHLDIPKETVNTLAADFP
ELG1 MMS Luc: inhibits ELG1-dependent repair under MMS stimulation in HEK293T cells; shares compounds with ELG1 DNA repair; HEK293T luciferase-tagged ELG1 level, MMS stimulated; Potency, µM (doses to about 46.1 µM), for the others: at the top dose activity change, negative = inhibition, usual class: inhibitors; 670 compounds, 53% hits; AID 624249; also: % is scaled to controls: 0 for no effect and ±100 for the full control effect; nearly all actives have a fitted effect of over 60% in size
ELG1 5-FU: confirmation of ELG1 repair inhibitors: viability with 5FU; 670 tested, under 10 active; AID 624250; cell viability with 5-FU, ELG1-dependent repair; Potency, µM (titrated, usually from 46.1 µM), for inactives: top-dose activity change, negative = viability loss, most hits filed as cytotoxic; shares compounds with ELG1 DNA repair;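 also: ELG1-luc HEK293T cells cotreated with 5-fluorouridine at 10 µM final; viability measured 16 h after compound addition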
ELG1 MMS viab: confirmation of ELG1 repair inhibitors: viability with MMS; AID 624251; 670 compounds, 33% hits; Potency, µM (series often up to 46.1 µM), for the others: top-dose activity change, negative = viability loss, most hits filed as cytotoxic; Cell viability with MMS, ELG1-dependent DNA repair; shares compounds with ELG1 DNA repair;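 also: ELG1-luc HEK293T cells co-treated with 10 µM MMS; viability read 16 h after compound addition; % is scaled to controls: 0 for no effect and ±100 for the full control effect; nearly all actives have a fitted effect of over 60% in size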
ELG1 unstim viab: counter-screen for ELG1 repair inhibitors: unstimulated cell viability; shares compounds with ELG1 DNA repair; cell viability counter-screen, unstimulated, luminescence; Potency, µM (doses to about 45.9 µM), without a hit: at the highest dose activity change, negative = loss of viability, usual class: cytotoxic; 900 compounds, 8% hits; AID 624252;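 also: compound exposure lasted 16 hours before reading; % is scaled to controls: 0 for no effect and ±100 for the full control effect; nearly all actives have a fitted effect of over 55% in size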
FLuc enzyme: counter-screen for ELG1 repair inhibitors: firefly luciferase inhibition; 350 compounds, 10% hits; shares compounds with ELG1 DNA repair; purified firefly luciferase, luminescence counter-screen; Potency, µM (series often up to 57.5 µM), inactives show at the top dose activity, negative = inhibition, actives largely listed as inhibitors; AID 624253; also: % is scaled to controls: 0 for no effect and ±100 for the full control effect
Numbers without * were called inactive; i = inactive; ? = inconclusive; / = not tested or not shown. Most compounds without a hit are left out; they make up all but 8.2% or so of the library. Calls follow the shape of the dose curve; as a rule, active = well fitted curve in the direction sought with a large enough effect; inconclusive = small, poorly fitted or top-dose-only effect, or another doubt; inactive = no such curve, though single readings can be large; an effect the other way counts as inactive or inconclusive. Potency is read from the fitted curve at half-maximal effect.

SMILES	KB-V1 MDR tox	MCF10A rerep	KB-3-1 cytotox	SW480 rereplic	ELG1 DNA repair	ELG1 unstim viab	others
COC(=O)[C@@]1(Cc2ccc(F)cc2)[C@H]2c3cc(C(=O)N4CCCC4)n(Cc4cc(C)n(C)n4)c3C[C@H]2CN1C(=O)c1ccccc1	?	/	i	/	/	/
O=C(Nc1ccccc1-c1nc2ccccc2[nH]1)c1ccc(N2C(=O)CCC2=O)cc1	i	?	i	-6.0%	1.83µM*	-18.4%	ELG1 Luc conf=0.705µM*;ELG1 MMS Luc=?;ELG1 5-FU=?;ELG1 MMS viab=3.5%
Cc1cc(NNC(=O)Nc2cccc(Cl)c2)nc2c1c(C)nn2C	/	/	/	/	0.731µM*	-10.3%	ELG1 FLuc counter=-7.5%;ELG1 Luc conf=?;ELG1 MMS Luc=0.792µM*;ELG1 5-FU=-1.9%;ELG1 MMS viab=0.997µM*;FLuc enzyme=-0.6%
Cc1csc(SCC(=O)Nc2cccc3nsnc23)n1	?	0.5%	i	-0.1%	2.59µM*	-19.4%	ELG1 Luc conf=2.81µM*;ELG1 MMS Luc=?;ELG1 5-FU=-10.3%;ELG1 MMS viab=-5.5%
O=C(CSc1nc2c(cnn2-c2ccc(F)cc2)c(=O)[nH]1)N1CCOCC1	i	4.5%	i	-5.0%	3.4%	/
COc1ccc(-c2c(C)c3ccc(O)cc3oc2=O)cc1	i	18.9%	i	-14.9%	?	/
CCN(CC)c1ccc(NC(=O)c2ccccc2Br)cc1S(=O)(=O)Nc1ccccc1OC	?	10.4%	i	0.1%	-4.1%	/
O=C1c2ccccc2N2C(=O)c3ccccc3[C@H]2N1c1ccccc1	i	?	i	-1.5%	?	-11.6%	ELG1 FLuc counter=-8.6%;ELG1 Luc conf=19.9µM*;ELG1 MMS Luc=?;ELG1 5-FU=2.6%;ELG1 MMS viab=-16.9%;FLuc enzyme=-1.0%
S=C(NCc1ccccc1)NCc1ccc(Cl)cc1	i	3.9%	i	1.5%	2.2%	/
O=C(Cc1ccc(NC(=O)C2CCN(C(=O)C3CC3)CC2)cc1)Nc1ccc(C(=O)N2CCOCC2)cc1	i	-5.6%	i	?	/	/
Cc1c(C=O)c2ccccn2c1C(=O)c1ccccc1	?	17.9%	i	-4.3%	?	/
COc1cc(NC(=O)c2cccs2)ccc1NC(=O)Cc1ccccc1	/	?	/	0.6%	?	/
O=c1c2ccccc2oc2ccc(-c3ccoc3)cc12	?	/	i	/	/	?
O=C1/C(=C/c2ccc(O)c(O)c2)Oc2ccccc21	/	/	/	/	/	-11.9%
CCNC(=O)CSc1nnc(-c2cccc(S(=O)(=O)N(CC)CC)c2)n1CCc1ccccc1	i	1.3%	i	-3.5%	?	/
